The values below come from PubChem BioAssay (EPA / NIEHS).

“And” between values parts separate entries of the source, which are not always exact repeats. Identical values can stand only once. Some compounds were tested as several samples or in several runs, with calls that do not always agree. The source made the active and inactive calls. How the source made its calls: active means hit-call score of the fitted dose curve at least 0.9, where 1 is the maximum; inactive means score below 0.9.

Read-out in assay [1]: TIMP metallopeptidase inhibitor 2 (TIMP2), TIMP2 (gene 7077)
Briefly: BSK_KF3CT_TIMP2: BioMAP Diversity Plus: KF3CT Assay for TIMP metallopeptidase inhibitor 2 (TIMP2) Biomarker Activity (AID 2283071). Conditions: primary human keratinocytes with fibroblasts; actives raise or lower the signal. In outline: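 Cells: human keratinocytes co-cultured with foreskin fibroblasts. Treat with chemical, 24 h. Measure TIMP-2 by ELISA; fit curves bidirectionally vs DMSO baseline.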

Read-out in assay [2]: Transforming growth factor beta 1 (TGFb1), TGFB1 (gene 7040)
Briefly: BSK_KF3CT_TGFb1: BioMAP Diversity Plus: KF3CT Assay for Transforming growth factor beta 1 (TGFb1) Biomarker Activity (AID 2283072). Conditions: primary human keratinocytes with fibroblasts; actives raise or lower the signal. In outline:
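Primary human skin cells (keratinocytes, foreskin fibroblasts) were co-cultured, exposed to test chemical and sampled at 24 h. TGF-b1 levels were measured by ELISA and fitted bidirectionally relative to DMSO.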

Read-out in assay [3]: C-C motif chemokine 2 (Homo sapiens) (UniProt P13500)
Briefly: BSK_KF3CT_MCP1: BioMAP Diversity Plus: KF3CT Assay for Monocyte Chemoattractant Protein 1 (MCP1/CCL2) Biomarker Activity (AID 2283073). Particulars: primary human keratinocytes with fibroblasts; actives raise or lower the signal. The method, boiled down: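 ELISA readout of MCP-1 after 24 h chemical dosing of a human skin primary co-culture of keratinocytes and foreskin fibroblasts. Activity was fitted in both directions against DMSO.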

Read-out in assay [4]: Matrix Metallopeptidase 9 (MMP9), MMP9 (gene 4318)
The experiment in a line: BSK_KF3CT_MMP9: BioMAP Diversity Plus: KF3CT Assay for Matrix Metallopeptidase 9 (MMP9) Biomarker Activity (AID 2283074).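 On AC50: MMP9 protein level quantified by ELISA in the co-culture.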 Conditions: primary human keratinocytes with fibroblasts; actives raise or lower the signal. The method, boiled down:
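Human keratinocyte/foreskin fibroblast co-culture; compound added; 24 h; MMP-9 by ELISA; bidirectional fit vs DMSO baseline.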

Read-out in assay [5]: urokinase plasminogen activator (uPA), PLAU (gene 5328)
Briefly: BSK_KF3CT_uPA: BioMAP Diversity Plus: KF3CT Assay for urokinase plasminogen activator (uPA) Biomarker Activity (AID 2283075). Conditions: primary human keratinocytes with fibroblasts; actives raise or lower the signal. In outline:
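ELISA readout of uPA, analyzed for signal gain or loss relative to DMSO, from a human primary keratinocyte–foreskin fibroblast co-culture measured 24 h after chemical treatment.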

Read-out in a further assay: CD40, CD40 (gene 958)
Briefly: BSK_LPS_CD40: BioMAP Diversity Plus: LPS Assay for CD40 Biomarker Activity (AID 2283076). Particulars: primary human HUVEC with PBMC; actives raise or lower the signal. In outline:
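Cells were dosed, incubated 24 h, then assayed for CD40 by ELISA. Gain or loss of signal was analysed relative to DMSO controls. The culture paired human umbilical vein endothelium with peripheral blood mononuclear cells.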

Read-out in assay [6]: E-selectin (Homo sapiens) (UniProt P16581)
The experiment in a line: BSK_LPS_Eselectin: BioMAP Diversity Plus: LPS Assay for Eselectin Biomarker Activity (AID 2283077). Conditions: primary human HUVEC with PBMC; actives raise or lower the signal. In outline: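 Primary human vascular co-culture (endothelium plus PBMC) was dosed with chemical, then E-selectin quantified by ELISA at 24 h. Endpoint values derive from bidirectional curve fitting relative to DMSO.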

Read-out in assay [7]: Interleukin-8 (IL8), CXCL8 (gene 3576)
Briefly: BSK_LPS_IL8: BioMAP Diversity Plus: LPS Assay for Interleukin-8 (IL8) Biomarker Activity (AID 2283078). Particulars: primary human HUVEC with PBMC; actives raise or lower the signal. The method, boiled down: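 Readout is IL-8 by ELISA, taken 24 h after compounds were added to LPS-stimulated endothelial/PBMC co-cultures. Both increases and decreases relative to DMSO control were scored through bidirectional fitting.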

Assay [8] is described as follows: BSK_LPS_SRB: Viability Assessment in the BioMAP Diversity Plus: LPS Assay (AID 2283079).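 Further: total protein by sulforhodamine B absorbance as a cytotoxicity measure; measured one day after compound addition; fitted in both directions against DMSO so loss or gain of signal counts.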 Conditions: primary human HUVEC with PBMC. The method, boiled down: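 Readout is SRB absorbance at 560 nm (0.1% stain, TCA-fixed parallel cultures) as a total-protein cytotoxicity measure. Cells: primary human umbilical vein endothelium plus peripheral blood mononuclear cells, 24 h after chemical exposure; DMSO served as baseline.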

Read-out in assay [9]: Interleukin-1 alpha (IL1a), IL1A (gene 3552)
Briefly: BSK_LPS_IL1a: BioMAP Diversity Plus: LPS Assay for Interleukin-1 alpha (IL1a) Biomarker Activity (AID 2283080). Particulars: primary human HUVEC with PBMC; actives raise or lower the signal. The method, boiled down: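 ELISA read-out of IL-1 alpha from a human primary vascular co-culture (endothelium plus PBMC) under LPS, sampled 24 hours post-dosing. Activity was fitted in both directions relative to DMSO controls.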

E-selectin (Homo sapiens), sequence (P16581 whole entry, looked up): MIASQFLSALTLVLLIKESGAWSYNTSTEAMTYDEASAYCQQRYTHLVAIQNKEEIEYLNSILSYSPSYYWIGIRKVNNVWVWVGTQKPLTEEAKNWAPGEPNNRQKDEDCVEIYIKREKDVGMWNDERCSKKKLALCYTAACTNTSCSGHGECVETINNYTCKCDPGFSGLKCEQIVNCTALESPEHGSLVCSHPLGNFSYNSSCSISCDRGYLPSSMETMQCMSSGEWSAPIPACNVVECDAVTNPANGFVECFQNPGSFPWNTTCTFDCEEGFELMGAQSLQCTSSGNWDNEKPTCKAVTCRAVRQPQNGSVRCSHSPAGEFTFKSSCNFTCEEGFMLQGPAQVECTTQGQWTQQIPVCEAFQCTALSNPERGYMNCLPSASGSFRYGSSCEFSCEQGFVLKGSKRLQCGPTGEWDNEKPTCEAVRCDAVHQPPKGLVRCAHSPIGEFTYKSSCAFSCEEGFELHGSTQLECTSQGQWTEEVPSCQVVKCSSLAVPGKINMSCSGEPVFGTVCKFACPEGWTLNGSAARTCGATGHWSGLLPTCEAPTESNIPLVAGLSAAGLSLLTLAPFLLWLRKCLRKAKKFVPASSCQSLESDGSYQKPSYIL

With `Clc1cc(Cl)c(-c2c(Cl)c(Cl)cc(Cl)c2Cl)cc1Cl`, the AC50 in assay [1] was 6.63 µM (active); in assay [2] it was 4.16 µM (active); in [3] it was 10 µM (active); in [4] it was 8.51 µM (active); in assay [5] it was 10 µM (active); in the assay with CD40, CD40 (gene 958), 10 µM (active). For the same molecule, the values for the AC50 in assay [6] and in assay [9] were 8.81 µM (active) and 12.5 µM (active), respectively. In addition, the result in assay [7] and in assay [8] was inactive.

For the molecule `CN(C)C(=O)Nc1ccc(Oc2ccc(Cl)cc2)cc1`, the outcome in [1] was “inactive”; in assay [2], “inactive”; in [3], “inactive”; in assay [4], “inactive”; in assay [5] it was “inactive”; with CD40, CD40 (gene 958), “inactive”. The result in [6], in assay [7], in [8] and in [9] was inactive.

For `CC=Cc1ccc(OCC)c(O)c1`, the outcome in [1] was “inactive”; in assay [2] it was “inactive”; in assay [3] it was “inactive”; in assay [4] it was “inactive”; in assay [5], “inactive”; with CD40, CD40 (gene 958), “inactive”. The outcome in assay [6], in [8] and in assay [9] was inactive.

Regarding `CCCCCCC(CO)CCCC` (centres undefined), the AC50 in assay [1] was 35.1 µM (active) and 35.2 µM (active); in assay [3], 32.9 µM (active) and 36.2 µM (active); in [4], 35.1 µM (active) and 36.4 µM (active); in [5], 30.5 µM (active) and 36.6 µM (active). For the same molecule, the outcome in the assay with CD40, CD40 (gene 958) was “inactive”; in assay [6] it was “inactive”; in assay [7], “inactive”; in assay [8] it was “inactive”; in assay [9], “inactive”.

Take `O=CN1CCOCC1`: the outcome is “inactive” in [1]; “inactive” in assay [3]; “inactive” in assay [4]; “inactive” in assay [5]; “inactive” with CD40, CD40 (gene 958); “inactive” in assay [6]. Also, the outcome in [7], in assay [8] and in [9] was inactive.

In the case of `CC(CN=Cc1ccccc1O)N=Cc1ccccc1O` (centres undefined), the outcome was “inactive” in assay [1]; “inactive” in assay [3]; “inactive” in assay [4]; “inactive” in [5]; “inactive” with CD40, CD40 (gene 958); “inactive” in assay [6]. For the same molecule, the outcome in [7], in [8] and in assay [9] was inactive. Besides, the AC50 in assay [7] was 0.151 µM (active).

For the molecule `O=C(Nc1ccc2c(O)c(N=Nc3ccc(N=Nc4ccc(S(=O)(=O)O)cc4)cc3)c(S(=O)(=O)O)cc2c1)c1ccccc1`, the outcome is “inactive” in assay [1]; “inactive” in assay [3]; “inactive” in assay [4]; “inactive” in assay [5]; “inactive” in the assay with CD40, CD40 (gene 958); “inactive” in [6]. Further, the outcome in assay [7], in assay [8] and in [9] was inactive.

On to `C=CC(C)(O)CCC=C(C)C` (centres undefined), for which the outcome in [1] was “inactive”; in [3], “inactive”; in [4], “inactive”; in assay [5], “inactive”; with CD40, CD40 (gene 958) it was “inactive”; in [6], “inactive”. Moreover, the result in assay [7], in assay [8] and in assay [9] was inactive.

As for `CN(c1nccc(=O)[nH]1)C1CCN(c2nc3ccccc3n2Cc2ccc(F)cc2)CC1`, the outcome in assay [1] is “inactive”; in [2], “inactive”; in assay [3], “inactive”; in assay [4] it was “inactive”; in [5], “inactive”; in the assay with CD40, CD40 (gene 958), “inactive”. Besides, the result in [6], in [7], in assay [8] and in [9] was inactive.

As for `C[C@@H]1CCN(C(=O)[C@H](CCCN=C(N)N)NS(=O)(=O)c2cccc3c2NC[C@H](C)C3)[C@@H](C(=O)O)C1`, the outcome was “inactive” in assay [1]; “inactive” in [2]; “inactive” in assay [3]; “inactive” in [4]; “inactive” in [5]; “inactive” in the assay with CD40, CD40 (gene 958). In addition, the result in assay [6], in assay [7], in [8] and in [9] was inactive.

`O=C1OC2(c3ccccc31)c1ccc(O)c(Br)c1Oc1c2ccc(O)c1Br`: the AC50 in assay [1] is 20 µM (active); in assay [2], 4.66 µM (active); in assay [3] it was 20 µM (active); with CD40, CD40 (gene 958), 20 µM (active); in assay [6] it was 24.5 µM (active); in assay [9], 20 µM (active). In addition, the result in assay [4], in assay [5], in assay [7] and in [8] was inactive.

For `CCOC(=O)C(C#N)=C(c1ccccc1)c1ccccc1`, the outcome is “inactive” in assay [1]; “inactive” in assay [3]; “inactive” in [4]; “inactive” in assay [5]; “inactive” with CD40, CD40 (gene 958); “inactive” in [6]. The result in [7], in assay [8] and in [9] was inactive.

The term AC50 denotes the midpoint of the concentration-response curve, whichever way the signal moves.
